Experimental data: PubChem BioAssay (NCATS)
Values joined by “and” are separate entries in the source; they are usually repeats but may differ in a detail not shown here. Identical values can stand only once. Inconclusive results are not listed. Entries that show only a call come without a potency. Active and inactive are the calls of the source. Unless noted, calls come from the whole dose curve; as a rule, active = well fitted curve in the direction sought with a large enough effect; inconclusive = small, poorly fitted or top-dose-only effect, or another doubt; inactive = no such curve, though single readings can be large; an effect the other way counts as inactive or inconclusive.

Columns and labels:
[1] = High-throughput drug toxicity screening in the BPDCN cell line Cal-1 (AID 1224825; call rule not given here); details: Cal-1 BPDCN cell viability, qHTS; at 45.8 µM (top of the series) unless noted
Summary of the method: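 Cal-1 cells, 500 per well in phenol-red-free RPMI with 10% FBS, exposed to compounds for 48 hours at 37C, 5% CO2. Viability read by CellTiter-Glo luminescence; percent activity normalized to DMSO (100%) and 9.2 uM bortezomib final (0%).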

[2] = qHTS assay for measurement of the activity of small molecule inhibitors on Zika virus induced Caspase-3 activity in human iPSC derived neural progenitor cells (hNPCs) (AID 1224857); note: nearly all actives have a fitted effect of over 65% in size
Summary of the method: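 Quantitative HTS format: human iPSC neural progenitors, 1 h compound pretreatment, ZIKV 2 FFU/cell for 6 h at 37 C. Percent inhibition derived from luminescent caspase-3/7 signal between uninfected and infected controls.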

[3] = qHTS assay for measurement of the activity of small molecule inhibitors on Zika virus induced Caspase-3 activity in human astrocytoma cells (AID 1224859)
Summary of the method: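 Readout is luminescence from Caspase-Glo 3/7 added after a 6 h ZIKV infection (2 FFU/cell) of compound-pretreated (1 h) SNB-19 cells; data expressed as % inhibition versus uninfected and infected wells.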

[4] = qHTS Screen of the MIPE 4.0 Collection Against Ewings Sarcoma (RDES) (AID 1259252); note: nearly all actives have a fitted effect of over 35% in size; note: potency is the fitted concentration of half-maximal effect
Summary of the method: (§1)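 Log-phase cells in RPMI with 5% FBS attached for 4 h, then received compounds as a titration for 48 h at 37C, 5% CO2. Viability was read by CellTiter-Glo luminescence and normalized to DMSO and no-cell wells.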

[5] = qHTS Screen of the MIPE 4.0 Collection Against Ewings Sarcoma (TC71) (AID 1259253); note: nearly all actives have a fitted effect of over 40% in size; note: potency is the fitted concentration of half-maximal effect
Summary of the method: as §1

[6] = qHTS Screen of the MIPE 4.0 Collection Against Ewings Sarcoma (EW8) (AID 1259255); note: nearly all actives have a fitted effect of over 35% in size; note: potency is the fitted concentration of half-maximal effect
Summary of the method: as §1

[7] = qHTS Screen of the MIPE 4.0 Collection Against Ewings Sarcoma (TC32) (AID 1259256); note: nearly all actives have a fitted effect of over 45% in size; note: potency is the fitted concentration of half-maximal effect
Summary of the method: as §1

[8] = P-glycoprotein substrates identified in KB-8-5-11 adenocarcinoma cell line, qHTS therapeutic library screen (AID 1346987); note: nearly all actives have a fitted effect of over 65% in size; note: potency is the fitted concentration of half-maximal effect
Summary of the method: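 KB-8-5-11, a colchicine-selected P-gp-overexpressing KB-3-1 subline, was grown without colchicine for the assay. Cells were seeded at 500 cells/well, dosed in concentration-response and incubated 72 h at 37 degree C, 5% CO2. Viability was read by CellTiter-Glo luminescence.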

[9] = NS1 protein of Zika virus - qHTS assay to identify small molecule inhibitors in human HEK 293 cells (AID 1347053); note: nearly all actives have a fitted effect of over 55% in size; note: potency is the fitted concentration of half-maximal effect
Summary of the method: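 Inhibition of NS1 expression was scored in HEK 293 cells given compound 1 h ahead of MR766 virus (MOI = 0.5). Following 24 h at 37 C, two anti-NS1 antibodies generated a TR-FRET signal, scaled between uninfected and infected controls.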

[10] = qHTS of pediatric cancer cell lines to identify multiple opportunities for drug repurposing: Primary screen for TC32 cells (AID 1347089); note: nearly all actives have a fitted effect of over 60% in size; note: potency is the fitted concentration of half-maximal effect
Summary of the method: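 Measured quantity: luminescence from CellTiter-Glo, reflecting metabolically active TC32 cells following 48 h of compound. Curves came straight from multi-point titrations, with 8 or 11 points in primary and 11 in confirmatory screening.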

[11] = qHTS of pediatric cancer cell lines to identify multiple opportunities for drug repurposing: Primary screen for DAOY cells (AID 1347090); note: nearly all actives have a fitted effect of over 55% in size; note: potency is the fitted concentration of half-maximal effect
Summary of the method: (§2)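 Viability measured as metabolically active cells via CellTiter-Glo luminescence following 48 hours of compound exposure, 11-point dilutions in confirmatory testing. 500-1,000 cells/well plated 5 hours before dosing; controls were DMSO and 2.3 µM bortezomib.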

[12] = qHTS of pediatric cancer cell lines to identify multiple opportunities for drug repurposing: Primary screen for A673 cells (AID 1347092); note: nearly all actives have a fitted effect of over 45% in size; note: potency is the fitted concentration of half-maximal effect
Summary of the method: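 Cells are plated, rested 5 h, dosed by pintool, incubated 48 h, then lysed with CellTiter-Glo and read by luminescence. DMSO is the neutral control; bortezomib at 2.3 uM final is the positive control.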

[13] = qHTS of pediatric cancer cell lines to identify multiple opportunities for drug repurposing: Primary screen for BT-37 cells (AID 1347094); note: potency is the fitted concentration of half-maximal effect
Summary of the method: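 500-1,000 cells/well; 5 h pre-incubation 37 °C/5% CO2; compound pinned; 48 h; CellTiter-Glo, 15 min RT; luminescence. MIPE 11-pt from 0.78 nM, NPC 8-pt from 0.59 nM final. Bortezomib 2.3 µM final as positive control.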

[14] = qHTS of pediatric cancer cell lines to identify multiple opportunities for drug repurposing: Primary screen for SJ-GBM2 cells (AID 1347091); note: potency is the fitted concentration of half-maximal effect
Summary of the method: as §2

[15] = qHTS of pediatric cancer cell lines to identify multiple opportunities for drug repurposing: Primary screen for SK-N-MC cells (AID 1347093); note: potency is the fitted concentration of half-maximal effect
Summary of the method: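 Metabolically active cells were quantified by ATP-dependent luminescence (CellTiter-Glo, 15 min at room temperature) following 48 h treatment. Cells had been plated at 500-1,000 per well and settled for 5 h beforehand.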

| SMILES | viability (% of control) [1] [%] | Potency [2] | Potency [3] | Potency [4] | Potency [5] | Potency [6] | Potency [7] | Potency [8] | Potency [9] | Potency [10] | Potency [11] | Potency [12] | Potency [13] | Potency [14] | Potency [15] |
| --- | --- | --- | --- | --- | --- | --- | --- | --- | --- | --- | --- | --- | --- | --- | --- |
| Cn1cc(-c2ccc3ncc(Cc4ccc5ncccc5c4)n3n2)cn1 | 35.3 | inactive | inactive | inactive | inactive | inactive | inactive | inactive | inactive | inactive | inactive | inactive | inactive | – | – |
| CCc1c(O)cc(O)c(C(=O)c2ccc(OCCN3CCOCC3)c(OC)c2)c1CC(=O)N(CCOC)CCOC | 16.5 | inactive | inactive | 0.662 µM (active) | 2.35 µM (active) | 1.05 µM (active) | 0.526 µM (active) | inactive | inactive | 2.94 µM (active) | 14.8 µM (active) | – | – | 1.18 µM (active) | 0.526 µM (active) |
| CN(C)CC[C@H](c1ccc(Cl)cc1)c1ccccn1 | 98.4 | inactive | inactive | inactive | inactive | inactive | inactive | inactive | inactive | inactive | 23.5 µM (active) | – | inactive | inactive | 10.5 µM (active) |
| CN(N=O)C(=O)N[C@H]1C(O)OC(CO)[C@@H](O)[C@H]1O (stereo partly drawn) | 96.8 | inactive | inactive | inactive | inactive | inactive | inactive | inactive | inactive | inactive | inactive | – | inactive | inactive | inactive |
| CN[C@@H]1C[C@H]2O[C@@](C)([C@H]1OC)n1c3ccccc3c3c4c(c5c6ccccc6n2c5c31)C(=O)N[C@H]4O | 4.51 | inactive | inactive | 0.935 µM (active) | 0.209 µM (active) | 0.418 µM (active) | 0.187 µM (active) | 1.87 µM (active) | 0.418 µM (active) | 2.94 µM (active) | 0.469 µM (active) | – | 6.85 µM (active) | 0.118 µM (active) | 0.0372 µM (active) |
| Cc1ncc(-c2ccnc(Nc3ccc(S(C)(=O)=O)cc3)n2)n1C(C)C | 4.48 | inactive | inactive | 4.69 µM (active) | 2.64 µM (active) | 4.69 µM (active) | 4.18 µM (active) | 7.43 µM (active) and 13 µM (active) | 4.69 µM (active) | 13.1 µM (active) | 4.69 µM (active) | – | 6.11 µM (active) | – | – |
| COC[C@H](NC(=O)c1cnc(C)s1)C(=O)N[C@@H](COC)C(=O)N[C@@H](Cc1ccccc1)C(=O)[C@@]1(C)CO1 | 3.48 | inactive | inactive | 0.132 µM (active) | 0.296 µM (active) | 0.105 µM (active) | 0.148 µM (active) | 3.72 µM (active) | 1.18 µM (active) | 0.587 µM (active) | 0.296 µM (active) | 0.0935 µM (active) | 0.273 µM (active) | 0.0662 µM (active) | 0.0296 µM (active) |
| CC[C@H]1OC(=O)[C@H](C)[C@@H](O[C@H]2C[C@@](C)(OC)[C@@H](O)[C@H](C)O2)[C@H](C)[C@@H](O[C@@H]2O[C@@H](C)C[C@H](N(C)C)[C@@H]2O)[C@](C)(O)C[C@@H](C)C(=O)[C@H](C)[C@@H](O)[C@]1(C)O | 97 | inactive | inactive | inactive | inactive | inactive | inactive | inactive | inactive | inactive | inactive | – | inactive | – | – |
| Cc1cnc(Nc2ccc(CN3CCOCC3)cc2)nc1Nc1cccc(S(=O)(=O)NC(C)(C)C)c1 | 3.36 | inactive | inactive | 3.32 µM (active) | 3.32 µM (active) | 2.64 µM (active) | 3.32 µM (active) | 3.32 µM (active) and 1.84 µM (active) | 33.2 µM (active) | 9.3 µM (active) | 4.69 µM (active) | 2.96 µM (active) | 17.2 µM (active) | 2.96 µM (active) | 0.833 µM (active) |
| CC(=O)NCC(=O)N1[C@H]2CC[C@H]1c1cc(Nc3ncc(C(F)(F)F)c(NC4CCC4)n3)ccc12 | 2.93 | inactive | inactive | 5.26 µM (active) | 0.935 µM (active) | 0.0833 µM (active) | 0.209 µM (active) | 3.72 µM (active) | 13.2 µM (active) | 0.131 µM (active) | 18.7 µM (active) | – | 24.3 µM (active) | 0.0833 µM (active) | 0.118 µM (active) |
| Nc1cccc2c1C(=O)N(C1CCC(=O)NC1=O)C2=O (stereo not drawn) | 88.7 | inactive | inactive | inactive | inactive | inactive | 0.0042 µM (active) | inactive | inactive | inactive | inactive | inactive | inactive | – | inactive |
| CCCCCCCCCCCC(CC1OC(=O)C1CCCCCC)OC(=O)C(CC(C)C)NC=O (stereo not drawn) | 89.4 | inactive | inactive | inactive | inactive | inactive | inactive | inactive | inactive | inactive | inactive | inactive | inactive | 9.35 µM (active) | – |
| NC[C@H]1O[C@H](O[C@H]2[C@@H](O)[C@@H](O[C@H]3O[C@H](CO)[C@@H](O)[C@H](N)[C@@H]3O)[C@H](N)C[C@@H]2N)[C@H](N)C[C@H]1O | 123 | inactive | inactive | inactive | inactive | inactive | inactive | inactive | inactive | inactive | inactive | – | inactive | inactive | inactive |
